Usually inhibition stands for the drop in the measured response relative to a control, in per cent.

Assay [1] has as its target Death-associated protein kinase 1 (Homo sapiens) (UniProt P53355). As to conditions: at 1 µM.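 Note: each value is a mean inhibition figure.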
Assay [2] deals with T1, Serine/threonine-protein kinase DCLK2 (Homo sapiens) (UniProt Q8N568).
T1 sequence (whole entry): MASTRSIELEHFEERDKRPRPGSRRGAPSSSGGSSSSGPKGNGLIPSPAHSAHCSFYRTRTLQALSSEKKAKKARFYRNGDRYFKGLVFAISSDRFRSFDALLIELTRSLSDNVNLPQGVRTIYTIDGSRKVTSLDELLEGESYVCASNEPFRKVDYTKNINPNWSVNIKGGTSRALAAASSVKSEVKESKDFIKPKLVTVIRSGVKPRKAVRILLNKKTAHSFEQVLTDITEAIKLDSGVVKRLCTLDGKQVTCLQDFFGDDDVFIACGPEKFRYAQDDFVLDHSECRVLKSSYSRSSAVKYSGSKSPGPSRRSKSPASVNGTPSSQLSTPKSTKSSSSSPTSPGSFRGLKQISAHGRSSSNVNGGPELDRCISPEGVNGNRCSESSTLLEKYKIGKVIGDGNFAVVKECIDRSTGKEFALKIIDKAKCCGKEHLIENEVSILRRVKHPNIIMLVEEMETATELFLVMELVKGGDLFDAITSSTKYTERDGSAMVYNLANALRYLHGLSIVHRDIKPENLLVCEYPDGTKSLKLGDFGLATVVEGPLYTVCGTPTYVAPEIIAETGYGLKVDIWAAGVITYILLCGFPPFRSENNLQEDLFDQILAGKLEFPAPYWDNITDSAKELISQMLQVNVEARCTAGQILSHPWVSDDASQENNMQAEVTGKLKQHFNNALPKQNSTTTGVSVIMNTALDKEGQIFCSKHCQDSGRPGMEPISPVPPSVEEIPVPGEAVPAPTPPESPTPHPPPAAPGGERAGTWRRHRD
As to conditions: at 0.1 µM.

Assay [3] has as its target T1, Serine/threonine-protein kinase DCLK2 (Homo sapiens). The note with it: at 1 µM.
Assay [4] addresses MAP kinase-activated protein kinase 2 (Homo sapiens) (UniProt P49137). The note with it: at 0.1 µM.
For assay [5] the target is unchanged. The note with it: at 1 µM.
The target of assay [6] is MAP kinase-activated protein kinase 3 (Homo sapiens) (UniProt Q16644). As to conditions: at 0.1 µM.
Sequence of MAP kinase-activated protein kinase 3 (Homo sapiens) (Q16644 whole entry, looked up): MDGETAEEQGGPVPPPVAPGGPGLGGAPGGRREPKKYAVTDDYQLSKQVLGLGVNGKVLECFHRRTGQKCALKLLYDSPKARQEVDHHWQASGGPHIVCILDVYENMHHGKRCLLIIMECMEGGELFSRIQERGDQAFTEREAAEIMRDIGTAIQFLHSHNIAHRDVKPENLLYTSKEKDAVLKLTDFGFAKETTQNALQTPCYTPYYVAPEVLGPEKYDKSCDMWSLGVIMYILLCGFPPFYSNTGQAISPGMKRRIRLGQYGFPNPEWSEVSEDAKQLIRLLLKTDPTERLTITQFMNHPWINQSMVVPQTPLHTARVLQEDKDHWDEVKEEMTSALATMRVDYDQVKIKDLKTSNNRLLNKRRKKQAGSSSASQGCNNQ
The target is the same in assay [7]. As to conditions: at 1 µM.
The target in assay [8] is Serine/threonine-protein kinase MARK1 (Homo sapiens) (UniProt Q9P0L2). As to conditions: at 0.1 µM.
Sequence of Serine/threonine-protein kinase MARK1 (Homo sapiens) (Q9P0L2 whole entry, looked up): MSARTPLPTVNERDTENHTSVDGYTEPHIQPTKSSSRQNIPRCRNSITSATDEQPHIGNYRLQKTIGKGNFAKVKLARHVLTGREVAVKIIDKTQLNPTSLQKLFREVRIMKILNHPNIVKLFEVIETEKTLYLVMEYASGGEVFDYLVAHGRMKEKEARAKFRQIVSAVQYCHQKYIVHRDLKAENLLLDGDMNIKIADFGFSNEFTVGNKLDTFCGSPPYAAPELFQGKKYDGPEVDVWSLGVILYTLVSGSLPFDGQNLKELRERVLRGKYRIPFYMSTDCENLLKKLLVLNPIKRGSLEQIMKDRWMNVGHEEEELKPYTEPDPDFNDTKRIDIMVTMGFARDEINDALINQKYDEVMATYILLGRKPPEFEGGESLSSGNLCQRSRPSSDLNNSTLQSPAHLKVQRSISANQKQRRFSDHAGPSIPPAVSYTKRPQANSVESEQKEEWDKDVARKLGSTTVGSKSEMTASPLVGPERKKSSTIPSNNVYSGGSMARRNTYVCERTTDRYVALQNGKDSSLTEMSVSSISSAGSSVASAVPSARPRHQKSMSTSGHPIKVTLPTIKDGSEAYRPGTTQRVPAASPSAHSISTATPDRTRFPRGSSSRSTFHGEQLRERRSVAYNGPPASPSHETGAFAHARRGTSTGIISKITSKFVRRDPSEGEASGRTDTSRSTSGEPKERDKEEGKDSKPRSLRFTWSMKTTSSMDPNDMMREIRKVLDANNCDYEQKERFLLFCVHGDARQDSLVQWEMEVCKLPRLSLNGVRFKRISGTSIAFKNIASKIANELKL
Assay [9] has the same target. As to conditions: at 1 µM.
The target of assay [10] is MAP/microtubule affinity-regulating kinase 3 (Homo sapiens) (UniProt P27448). As to conditions: at 0.1 µM.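 Note: mean percent inhibition of MARK3 kinase activity, measured within the GSK PKIS screening panel.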
Sequence of MAP/microtubule affinity-regulating kinase 3 (Homo sapiens) (P27448 whole entry, looked up): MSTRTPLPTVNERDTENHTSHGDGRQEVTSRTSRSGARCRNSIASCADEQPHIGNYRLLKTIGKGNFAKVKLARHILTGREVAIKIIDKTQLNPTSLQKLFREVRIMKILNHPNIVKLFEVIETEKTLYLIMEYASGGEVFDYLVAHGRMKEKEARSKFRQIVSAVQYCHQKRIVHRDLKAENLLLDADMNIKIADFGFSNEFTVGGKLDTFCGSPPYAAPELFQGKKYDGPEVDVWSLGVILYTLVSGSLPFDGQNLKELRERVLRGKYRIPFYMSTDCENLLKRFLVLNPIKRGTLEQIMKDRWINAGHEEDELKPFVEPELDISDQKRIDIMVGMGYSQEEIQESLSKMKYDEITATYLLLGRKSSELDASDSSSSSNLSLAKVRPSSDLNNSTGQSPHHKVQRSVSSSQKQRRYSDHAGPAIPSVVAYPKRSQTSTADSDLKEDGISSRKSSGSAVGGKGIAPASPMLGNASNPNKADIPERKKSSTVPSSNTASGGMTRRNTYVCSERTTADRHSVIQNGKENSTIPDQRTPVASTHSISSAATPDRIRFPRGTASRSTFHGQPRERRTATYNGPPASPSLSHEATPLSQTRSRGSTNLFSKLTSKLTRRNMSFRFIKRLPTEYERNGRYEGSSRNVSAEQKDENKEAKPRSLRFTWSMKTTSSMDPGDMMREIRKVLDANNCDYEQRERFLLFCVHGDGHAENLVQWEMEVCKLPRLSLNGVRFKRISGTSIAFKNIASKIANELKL

“And” between values parts separate entries of the source, which are not always exact repeats. Equal entries are not always repeated.

Sequence of Death-associated protein kinase 1 (Homo sapiens) (P53355 whole entry, looked up): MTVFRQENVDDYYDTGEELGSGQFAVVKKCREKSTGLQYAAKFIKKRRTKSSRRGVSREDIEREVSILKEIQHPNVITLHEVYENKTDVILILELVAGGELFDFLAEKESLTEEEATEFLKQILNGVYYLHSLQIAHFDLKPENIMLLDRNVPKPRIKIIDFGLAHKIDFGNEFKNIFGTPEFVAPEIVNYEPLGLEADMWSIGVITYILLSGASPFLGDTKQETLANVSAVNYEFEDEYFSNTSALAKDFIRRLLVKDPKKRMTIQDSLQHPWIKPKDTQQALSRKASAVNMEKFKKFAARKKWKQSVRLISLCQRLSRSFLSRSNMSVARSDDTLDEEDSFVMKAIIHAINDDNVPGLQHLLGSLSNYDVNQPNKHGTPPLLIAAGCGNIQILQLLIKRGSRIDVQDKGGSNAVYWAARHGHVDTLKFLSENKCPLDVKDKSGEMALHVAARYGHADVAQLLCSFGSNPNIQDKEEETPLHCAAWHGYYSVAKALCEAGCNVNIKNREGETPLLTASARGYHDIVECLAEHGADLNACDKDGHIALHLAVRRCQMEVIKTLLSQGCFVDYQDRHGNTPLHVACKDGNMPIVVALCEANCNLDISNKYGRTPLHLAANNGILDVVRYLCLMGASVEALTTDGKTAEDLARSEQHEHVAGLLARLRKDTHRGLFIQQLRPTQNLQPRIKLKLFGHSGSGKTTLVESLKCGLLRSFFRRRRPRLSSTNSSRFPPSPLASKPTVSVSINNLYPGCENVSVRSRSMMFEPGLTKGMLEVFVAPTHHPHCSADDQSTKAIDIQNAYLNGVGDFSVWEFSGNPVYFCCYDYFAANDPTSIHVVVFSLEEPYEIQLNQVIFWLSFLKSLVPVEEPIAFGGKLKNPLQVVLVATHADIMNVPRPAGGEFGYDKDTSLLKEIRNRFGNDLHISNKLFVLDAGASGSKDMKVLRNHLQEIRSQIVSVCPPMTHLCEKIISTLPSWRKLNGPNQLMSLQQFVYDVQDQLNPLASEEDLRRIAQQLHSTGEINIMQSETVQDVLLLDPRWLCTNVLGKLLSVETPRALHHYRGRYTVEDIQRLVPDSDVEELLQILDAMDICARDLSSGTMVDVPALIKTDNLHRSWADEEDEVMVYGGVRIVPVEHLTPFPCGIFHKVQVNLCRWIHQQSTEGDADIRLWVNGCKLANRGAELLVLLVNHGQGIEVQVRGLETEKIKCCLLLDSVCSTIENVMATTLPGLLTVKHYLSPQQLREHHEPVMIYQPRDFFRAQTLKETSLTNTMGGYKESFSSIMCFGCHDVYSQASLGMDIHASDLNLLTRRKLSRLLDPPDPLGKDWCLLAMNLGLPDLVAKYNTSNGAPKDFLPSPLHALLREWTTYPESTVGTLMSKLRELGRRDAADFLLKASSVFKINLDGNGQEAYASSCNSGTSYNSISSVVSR
Sequence of MAP kinase-activated protein kinase 2 (Homo sapiens) (P49137 whole entry, looked up): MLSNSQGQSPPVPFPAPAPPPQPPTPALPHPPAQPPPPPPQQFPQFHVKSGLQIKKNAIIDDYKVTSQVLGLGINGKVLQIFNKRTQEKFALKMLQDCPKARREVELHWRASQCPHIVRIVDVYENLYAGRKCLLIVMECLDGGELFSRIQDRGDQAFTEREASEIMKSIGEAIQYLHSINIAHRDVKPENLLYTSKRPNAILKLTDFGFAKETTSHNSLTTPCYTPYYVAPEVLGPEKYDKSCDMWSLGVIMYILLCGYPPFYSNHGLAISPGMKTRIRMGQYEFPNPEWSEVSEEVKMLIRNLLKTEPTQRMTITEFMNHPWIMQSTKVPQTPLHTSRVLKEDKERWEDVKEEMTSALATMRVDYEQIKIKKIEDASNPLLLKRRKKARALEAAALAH

Turning to `COc1cc(N2CCN(C(C)C)CC2)ccc1Nc1nc(Nc2cccc(F)c2C(=O)O)c2cc[nH]c2n1`, the inhibition stood at 2.32% in assay [1]; 0.91% in assay [2]; 1.63% in assay [3]; 2.14% in [4]; 1.32% in [5]; 4.39% in [6]. In addition, the inhibition was determined as 4.68% in assay [7], 3.19% in assay [8], 8.61% in [9] and 4.95% in assay [10].
Take `O=C(O[C@H]1CN[C@H](C#Cc2cc3ncnc(Nc4ccc5c(cnn5Cc5ccccc5)c4)c3s2)C1)N1CCOCC1`: the inhibition is -1.55% in assay [1]; -2.27% in assay [2]; -1.86% in [3]; -0.79% in assay [4]; -0.97% in assay [5]; 0% in assay [6]. The inhibition in [7] was -0.37%; in [8], 0.33%; in [9], 3.97%; in assay [10], -1.73%.
On to `CC1=C(C(=O)Nc2ccc3[nH]ncc3c2)C(c2ccc(F)cc2)N=C(c2ccc(C(F)(F)F)nc2)N1` (stereo not given), for which the inhibition in assay [1] was 0.67%; in assay [2], -2.05%; in assay [3], 4.18%; in assay [4], 1.36%; in [5], 0.33%; in assay [6], 1.46%. Also, the inhibition in assay [7] amounted to 3.59%; in [8], 1.66%; in [9], 4.38%; in assay [10], 1.04%.
Regarding `FC(F)(F)CNc1nccc(-c2cnn3ncccc23)n1`, the inhibition was 2.17% in assay [1]; -0.54% in [2]; 3.19% in assay [3]; 1% in assay [4]; -0.08% in assay [5]; 3.47% in assay [6]. Moreover, the inhibition in assay [7] was 3.54%; in [8] it was 1.58%; in [9], 4.46%; in [10], 0.46%.
`c1ccc(-c2n[nH]cc2-c2ccnc(-c3ccc(OCCn4ccnc4)cc3)c2)nc1`: the inhibition in [1] was -8.69%; in assay [2], 6.53%; in [3] it was -6.73%; in assay [4], -2.58%; in [5], -2.83%; in assay [6], -3.24%. Further, the inhibition was 4.97% in assay [7], 1.59% in [8], 3.61% in assay [9] and -0.18% in [10].
As for `CN1CCN(Cc2ccc(-c3cc4ncnc(Nc5ccc(OCc6cccc(F)c6)c(Cl)c5)c4s3)o2)CC1`, the inhibition in assay [1] is 8.26% and 8.39%; in assay [2], -1.96% and 1.28%; in [3] it was -0.55% and 0.13%; in assay [4], 3.34% and 2.08%; in assay [5], 3.32% and 2.11%; in [6], 10.6% and 4.26%. Further, the inhibition is 13% and 4.01% in [7]; 2.62% and 3.44% in assay [8]; 6.17% and 6% in assay [9]; 1.67% and 1.64% in assay [10].
Consider `COc1ccc(-c2nn3ncccc3c2-c2ccnc(Nc3ccc(F)c(F)c3)n2)cc1`, for which the inhibition in [1] came out at 6.8%; in assay [2] it was 1.7%; in assay [3], 0.5%; in assay [4] it was 2.31%; in assay [5], 2.82%; in assay [6], 16.8%. The inhibition amounted to 32.5% in assay [7], 4.53% in assay [8], 8.38% in [9] and 4.11% in assay [10].
`Nc1nonc1-c1nc2cnccc2n1C1CC1`: the inhibition was 4% and -1.82% in assay [1]; 1.88% and -0.85% in assay [2]; 3.6% and -3.51% in [3]; 1.36% and 1.4% in assay [4]; 1.45% and 0.82% in assay [5]; 5.15% and 2.54% in [6]. For the same compound, the inhibition in [7] is 6.05% and 1.43%; in assay [8], 6.69% and 4.73%; in [9] it was 23.2% and 20.6%; in assay [10], 7.63% and 5.91%.
Regarding `Cc1nnc(-c2cccc(-c3ccc(C(=O)NCC4CC4)cc3)c2)o1`, the inhibition stood at 6.03% in assay [1]; 1.25% in assay [2]; 4.29% in assay [3]; 2.92% in assay [4]; 2.7% in assay [5]; 5.72% in [6]. Besides, the inhibition was determined as 6.73% in [7], 4.06% in assay [8], 6.5% in [9] and 4.12% in [10].
As for `Cn1c(-c2nonc2N)nc2cnccc21`, the inhibition in assay [1] was 2.42%; in assay [2], 0%; in assay [3], 5.3%; in [4], 1.66%; in assay [5] it was 1.06%; in [6] it was 3.29%. The inhibition in [7] stood at 2.75%; in assay [8], 3.2%; in [9], 7.22%; in assay [10], 0.25%.
As for `CNC(=O)c1cncc(/C=C/c2ccccc2C)c1`, the inhibition worked out at 7.67% in assay [1]; 0.83% in assay [2]; 0.28% in [3]; 1.99% in assay [4]; 2.51% in assay [5]; 3.43% in [6]. The inhibition in assay [7] turned out to be 3.22%; in assay [8], 2.55%; in assay [9], 7.06%; in assay [10], 3.94%.
Take `CS(=O)(=O)CCNCc1ccoc1-c1ccc2ncnc(Nc3ccc(OCc4ccccc4)cc3)c2c1`: the inhibition in [1] was -0.75%; in assay [2], -1.49%; in assay [3], -0.03%; in assay [4], -0.61%; in assay [5] it was -0.91%; in [6], 0.57%. Also, the inhibition was 0.18% in assay [7], -0.89% in assay [8], 1.23% in assay [9] and -2.66% in [10].
On to `COc1cccc(-n2ncc3c(N/N=C/c4ccc(C(=O)NCCN(C)C)cc4)ncnc32)c1`, for which the inhibition turned out to be 4.78% in assay [1]; 1.42% in assay [2]; 0.78% in assay [3]; 0.79% in assay [4]; 1.08% in assay [5]; 1.89% in assay [6]. Also, the inhibition was determined as 4.06% in assay [7], 4.25% in assay [8], 16.7% in assay [9] and 4.78% in assay [10].
Regarding `COc1cc2c(cc1Nc1nc(Nc3cccc(F)c3C(N)=O)c3cc[nH]c3n1)N(C(=O)CN1CCN(C(C)C)CC1)CC2`, the inhibition was determined as 5.15% in assay [1]; 4.68% in assay [2]; 1.43% in assay [3]; 1.04% in assay [4]; 2.85% in assay [5]; 3.25% in assay [6]. Moreover, the inhibition worked out at 5.17% in assay [7], 1.44% in [8], 3.35% in assay [9] and 3.73% in [10].
Turning to `Nc1ncnc2occ(-c3ccc(NC(=O)Nc4cc(C(F)(F)F)ccc4F)cc3)c12`, the inhibition is 4.75% and 1.06% in assay [1]; 3.65% and -1.65% in assay [2]; -4.63% in assay [3]; 1.16% and -1.74% in assay [4]; 1.1% and -1.65% in assay [5]; 3.46% and -1.38% in assay [6]. Moreover, the inhibition was 13.9% and 7.55% in assay [7]; 1.91% and -0.63% in assay [8]; 3.01% and -0.26% in [9]; 1.57% and -1.4% in [10].

Source of the values: ChEMBL document CHEMBL1961873, “Compounds: GSK PKIS; Assays: Nanosyn kinase panel” (2012).
